From PubChem BioAssay
Sampled rows, rich in hits. Any-hit rate of the full collection: about 3.1%.
TRb-SRC2 inh: inhibitors of human thyroid hormone receptor beta-SRC2 interaction. P10828. TRbeta-SRC2 peptide binding, fluorescence polarization; receptor liganded with 1 µM T3. 280,000 tested, 0.065% active. Potency, µM (doses to about 106 µM), for the others: at the highest dose activity change, negative = inhibition, actives largely listed as inhibitors;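 also: plate controls were bound peptide for no effect and peptide without receptor for full effect; nearly all actives have a fitted effect of over 50% in size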
Target sequence (P10828 whole entry, looked up): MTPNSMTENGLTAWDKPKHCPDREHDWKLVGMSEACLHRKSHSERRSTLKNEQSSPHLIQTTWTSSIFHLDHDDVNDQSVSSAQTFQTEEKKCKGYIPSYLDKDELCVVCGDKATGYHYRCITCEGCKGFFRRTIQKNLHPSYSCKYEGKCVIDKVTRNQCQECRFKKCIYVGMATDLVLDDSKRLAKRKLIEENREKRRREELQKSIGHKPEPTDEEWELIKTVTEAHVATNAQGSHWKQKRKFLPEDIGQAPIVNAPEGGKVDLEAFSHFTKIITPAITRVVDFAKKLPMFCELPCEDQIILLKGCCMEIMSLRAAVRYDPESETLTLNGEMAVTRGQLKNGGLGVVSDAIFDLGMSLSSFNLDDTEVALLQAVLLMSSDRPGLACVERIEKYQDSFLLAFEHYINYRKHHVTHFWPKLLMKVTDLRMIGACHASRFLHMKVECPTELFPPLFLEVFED
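Human TRb LBD (0.6 uM) plus Texas Red-labeled SRC2 peptide (20 nM), 1uM T3, 5% DMSO, 5 hr at ambient temperature. Decreased polarization (555/632 nm) flags inhibition; data normalized to free and bound peptide controls.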
Tau fluor counter: counter-screen for tau fibril formation inhibitors; tau K18 P301L Alexa594 fluorescence, heparin fibrillization; Potency, µM (titrated, usually from 57.7 µM), without a hit: top-dose activity change, negative = decrease; 280,000 tested, 0.93% active; AID 1463; also: nearly all actives have a fitted effect of over 55% in size
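Human tau K18 P301L (15 uM unlabeled, 0.24 uM Alexa 594-labeled) in 100 mM sodium acetate pH 7 with 20 uM heparin, 6 hr at 37 C. ThT 30 uM added, 1 hr ambient; Alexa 594 FP and total fluorescence read at 555/632 nm.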
Tau FP inhib: blocks human tau fibril formation measured by polarization. P10636. K18 P301L tau heparin fibrillization, Alexa594 FP, 6 h. Potency, µM (highest dose often 57.7 µM), for inactives: at the top dose activity, negative = inhibition, hits mostly inhibitors. 280,000 tested, 0.39% active; also: nearly all actives have a fitted effect of over 55% in size
Target sequence (P10636 561-689 P618L limits assumed): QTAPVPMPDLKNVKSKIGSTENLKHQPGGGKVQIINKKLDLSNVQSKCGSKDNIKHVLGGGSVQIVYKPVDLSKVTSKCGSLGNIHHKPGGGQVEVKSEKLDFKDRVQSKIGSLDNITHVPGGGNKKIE
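Quantitative HTS format: compounds meet 15 uM recombinant K18 P301L tau and Alexa 594-tau tracer in 100 mM sodium acetate pH 7; 20 uM heparin triggers fibrillization at 37 C over 6 hr; FP gives the signal.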
TexasRed fluor: alters Texas Red total fluorescence, flagging assay interference | TRb/SRC2 Texas Red total fluorescence interference | Potency, µM (highest dose often 106 µM), inactives show at the top dose fluorescence change, negative = quenching | 280,000 tested, 0.29% active | AID 1479; active = well fitted curve in either direction with a large enough effect; inconclusive = small, poorly fitted or top-dose-only effect
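Human TRb ligand-binding domain at 0.6 uM with 20 nM Texas Red SRC2 peptide in Tris buffer containing 1 uM T3 and 5% DMSO, incubated with compound 5 h at ambient temperature. Total fluorescence (555/632 nm) calculated as parallel + 2 × perpendicular.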
Tau ThT inhib: blocks human tau fibril formation measured by thioflavin T; P10636; recombinant tau K18 P301L (four-repeat tau fragment), heparin-induced fibrillization, ThT fluorescence; Potency, µM (top dose mostly 57.4 µM), for the others: top-dose activity, negative = inhibition, actives largely listed as inhibitors; 270,000 tested, 2.1% active; also: nearly all actives have a fitted effect of over 55% in size
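Heparin-induced fibrillization of the P301L-mutant K18 repeat-domain fragment of human tau was followed by ThT binding in quantitative high-throughput format.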
* marks the source's active call; other numbers are inactive results; ? = inconclusive; . = no result shown; [ ] = dose if it differs, or a comment. Unless noted, calls follow the shape of the dose curve; as a rule, active = well fitted curve in the direction sought with a large enough effect; inconclusive = small, poorly fitted or top-dose-only effect, or another doubt; inactive = no such curve, though single readings can be large; an effect the other way counts as inactive or inconclusive. Unless noted, % is scaled to controls: 0 for no effect and ±100 for the full control effect; potency is read from the fitted curve at half-maximal effect.

SMILES | TRb-SRC2 inh | Tau fluor counter | Tau FP inhib | TexasRed fluor | Tau ThT inhib
CC(=O)C1=C(C)NC2=C(C(=O)c3ccccc32)C1c1ccccc1 (stereo not given) | -8% | ? | 15% | -3% | 18µM*
NC(=O)CC(NC(=O)Cc1cccc2ccccc12)c1ccc(N2CCN(c3ccccc3)CC2)c([N+](=O)[O-])c1 (stereo not given) | 6% | ? | 1% | -2% | ?
Nc1cccc2nsnc12 | 4% | -16% | ? | 1% | 28µM*
COC(=O)c1sc(C(=O)OC)c(C(=O)OC)c1C(=O)OC | 9% | 2% | -4% | -4% | -5%
CCOc1ccc(NC(=O)/C=C/c2ccccc2)c([N+](=O)[O-])c1 | 1% | -16% | 10% | -2% | ?
CC[n+]1c(/C=C/N(C)c2ccccc2)oc2ccc(F)cc21 | -3% | ? | 25µM* | 7% | 14µM*
O=C1/C(=C/c2ccccn2)COc2ccccc21 | -4% | 0% | 2% | -1% | ?
Cc1ccc2nc(NC(=O)c3nc(SCc4ccccc4C)ncc3Cl)sc2c1 | 1% | -2% | -8% | -1% | 7%
Nc1nc(N)c(N=Nc2ccc(C(=O)O)cc2)c(N)n1 | -1% | -10% | 4% | -5% | 14µM*
Cc1cccc(CNC(=O)Cn2nc(C)c3nn(-c4ccc(Cl)cc4)c(C)c3c2=O)c1 | 0% | 2% | 0% | 1% | 5%
COc1cc(/C=N/Nc2ccc3ccccc3c2)ccc1OC(=O)c1ccco1 | -1% | 13µM*[quencher] | -8% | -1% | 13µM*
Cc1cccc(NC(=O)CSc2nnc(-c3ccco3)c(-c3ccco3)n2)c1 | 2%[53 µM] | ? | ? | -2%[53 µM] | 14µM*
CCOc1cc(S(=O)(=O)NCCc2c(C)[nH]c3ccc(C)cc23)ccc1F | 6% | ? | ? | -3% | -8%
COCc1c(Br)c(C)nc2sc3c(=O)n(-c4cccc(Br)c4)nnc3c12 | -5% | 0% | -5% | -2% | 2%
CCC(=O)OCCNc1cc(Sc2nccn2C)c2nonc2c1[N+](=O)[O-] | -8% | ? | -10% | 0% | 4.5µM*
O=C(Oc1ccc(Cl)cc1)c1ccc(N2CCOCC2)c([N+](=O)[O-])c1 | 2% | ? | 2% | -2% | ?
CC(C)c1ccc2c(c1)-c1ccccc1S(=O)(=O)N2CC(=O)N1CCCCC1 | -6% | -6% | -5% | -4% | 0%
COc1ccc(NS(=O)(=O)c2cccc(C(=O)N/N=C/c3cn(-c4ccccc4)nc3-c3ccccc3)c2)cc1 | 10% | -22% | ? | -2% | 1%
CCOC(=O)c1cccc(NC(=O)c2cc(C)nc3c2c(C)nn3-c2ccc(C)cc2)c1 | 1% | -21% | -10% | 0% | -3%
Oc1cc2c(cc1O)C1c3ccc(O)c(O)c3OCC1(O)C2 (stereo not given) | 1% | ? | 25µM* | -4% | 4µM*
O=S(=O)(c1ccc(NC(=S)N/N=C/c2ccc(Oc3ccccc3)cc2)cc1)N1CCOCC1 | -3% | -10% | 1% | 3% | 4%
CC(C)CC(=O)Nc1ccc2nc(SCC(=O)N3CCOCC3)sc2c1 | -14% | -7% | -3% | 1259µM*[quencher] | 2%
O=C1CCCC(O)=C1N=Nc1ccc(C(=O)O)cc1 | ? | -25% | -9% | 18% | ?
Cc1cc(C)c(O)c(N)c1 | -3% | -25% | -17% | -3% | 22µM*
CCOc1cc(/C=N/NC(=O)C(N)=O)cc(Br)c1O | -6% | -3% | -4% | -4% | -15%
SMILES | TRb-SRC2 inh | Tau fluor counter | Tau FP inhib | TexasRed fluor | Tau ThT inhib
COc1ccc(NC(=O)Cn2c(=O)n(Cc3ccccc3Cl)c(=O)c3cc(OC)c(OC)cc32)cc1OC | -5% | -28% | ? | -1% | -9%
COc1ccc2c(c1)Cc1sc(NC(=O)c3cccnc3)nc1-2 | -17% | ? | ? | -4% | 7.9µM*
Cc1cccc(C(=O)n2nc(-c3cccnc3)nc2NCc2ccccc2)c1 | -15% | ? | -2% | 0.0089µM*[quencher] | ?
COc1ccccc1CNC(=O)CCCCn1c(=O)c2ccccc2n(Cc2ccccc2C)c1=O | 5% | 9% | 10% | ? | 4%
Cc1ccc2oc(C(=O)Nc3ccc(S(=O)(=O)N(C)c4ccccc4)cc3)cc(=O)c2c1 | -10% | ? | ? | 100µM*[quencher] | -6%
COc1ccc(N/C=C/C(=O)c2sc(-c3ccccc3)nc2C)cc1 | -5% | ? | 8% | -5% | 2.5µM*
CC(C)[C@H](NC(=O)[C@H](CC(=O)O)NC(=O)CNC(=O)[C@@H](N)CCCN=C(N)N)C(=O)O | -2% | . | . | 0% | .
C[Si](C)(C)O[Si](C)(C)O[Si](C)(C)C | 3%[201 µM] | . | . | 2%[201 µM] | .
Cc1ccc(Nc2nc(CSc3nnnn3-c3ccccc3)cs2)cc1 | -2% | 11µM*[quencher] | 13% | 0% | ?
Cc1ccc(NC(=O)C(OC(=O)c2ccc(NC(N)=O)cc2)c2ccccc2)cc1Cl (stereo not given) | 3% | ? | 13µM* | -16% | ?
CCOc1cccc(CNc2ccc(O)cc2)c1OCc1ccc(Cl)cc1Cl | 25µM* | ? | 28µM* | 4% | 28µM*
CCC[n+]1c(C)sc2c(OC)ccc(OC)c21 | -5% | -20% | 32µM* | -6% | 35µM*
O=C(NCCn1cc(SCc2ccccc2)c2ccccc21)c1cccs1 | 1% | 5.6µM*[quencher] | ? | ? | ?
Cc1ccc(N(C)C(=O)C2CCCN(c3ncnc4c3nc3n4CCCCC3)C2)cc1C (stereo not given) | -5% | 1% | -5% | 20µM*[quencher] | -7%
Cc1cc(C(=O)COC(=O)c2cc(O)c3ccccc3c2O)c(C)n1CC1CCCO1 (stereo not given) | -1% | ? | ? | -5% | 14µM*
CN(Cc1ccccc1)C(=O)c1cc2c(s1)-c1ccc(Cl)cc1SC2 | 4% | -14% | -1% | -1% | -6%
CCOC(=O)C1=C(c2ccccc2)N=c2s/c(=C\c3ccc(O)cc3)c(=O)n2C1c1cccs1 (stereo not given) | 9% | 8.9µM*[quencher] | 32µM* | 0% | ?
CC(O)C#C[Si](C)(C)c1ccccc1 (stereo not given) | 3% | 0% | 2% | -1% | 1%
CC1(C)CC2(CC(c3ccccc3F)c3ccc(O)c(O)c3O2)NC(=S)N1 (stereo not given) | -1% | ? | ? | -4% | 22µM*
COc1cccc(C(=O)/C=C/c2ccc(N3CCCCC3)c([N+](=O)[O-])c2)c1 | -21% | ? | -3% | 1% | 7.9µM*
CCC(C)C(NC(=O)OC(C)(C)C)C(=O)NC1COC2CC(n3cc(C)c(=O)[nH]c3=O)OC12 (stereo not given) | -1% | . | . | 2% | .
CCOc1cc(CNc2ccc(O)cc2)cc(Cl)c1OCc1ccccc1 | ? | 16µM*[quencher] | -8% | ? | ?
